From PubChem BioAssay AID1626 (SRMLSC, 2009)
Screen size: about 220,000 compounds; about 2,000 (0.91%) were called active. Another 2% or so got no clear call; they are omitted. No stated cut-off is given here; in the data, inconclusive means inhibition above about 80% without an active follow-up result; inactive means below that; test concentration not stated here. A selection follows. Potency and affinity values are given separately.

Test: M. tuberculosis H37Rv growth inhibitors, H37Rv strain (AID 1626);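 further: bacteria incubated seven days before Alamar blue readout; 0% = bacteria only wells and 100% = bacteria with antibiotic wells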
Conditions: hits give high values, concentration not given here
In the case of `O=C(O)CCc1nn2c3ccccc3n(CCO)c2nc1=O`, the inhibition is reported as 2.12% (inactive). In the case of `Cc1ccc(-c2csc3nc[nH]c(=O)c23)cc1`, the inhibition is reported as -5.48% (inactive). With `S=c1[nH]cnc2scc(-c3ccc(Cl)cc3)c12` the inhibition was 76.4% (inactive). For `Nc1nc(NC(=O)/C=C/c2ccccc2)nn1-c1ccccc1`, the inhibition was -0.46% (inactive). For `Cn1c(C(C#N)C(=O)c2sc3ccccc3c2Cl)nc2ccccc21` (configuration not stated), the inhibition was 94.3% (inactive). For `O=C(Nc1nc2ccccc2n1Cc1ccc(Cl)cc1)c1ccco1`, the inhibition was 16.1% (inactive). In the case of `Cc1ccc(Cn2c(NS(=O)(=O)c3ccccc3)nc3ccccc32)cc1`, the inhibition is reported as 84.8% (inactive). With `O=C(Nc1nc2ccccc2n1CCN1CCCCC1)c1ccco1` the inhibition was 6.64% (inactive). With `Cn1c(C(C#N)C(=O)Cc2cccc3ccccc23)nc2ccccc21` (configuration not stated) the inhibition was -15.5% (inactive). In the case of `COc1ccc(/C=C/C(=O)Nc2nc(N)n(-c3ccccc3)n2)cc1`, the inhibition is reported as 6.8% (inactive). With `CCCn1c(NCc2ccco2)nc2ccccc21` the inhibition was -3.29% (inactive). In the case of `CC(O)C1C(=O)OC2(C)CC(C)(C)NC(=S)N12` (configuration not stated), the inhibition is reported as -6.84% (inactive). For `CCOC(=O)c1c(NC(=O)CC)sc(C(C)=O)c1C`, the inhibition was 2.45% (inactive). In the case of `O=C(NN=C1CCCCCC1)c1c[nH]c2ccccc12`, the inhibition is reported as -1.9% (inactive). In the case of `Cn1c2c(c(=O)n(C)c1=O)CN(CCc1ccccc1)CN2`, the inhibition is reported as -1.68% (inactive). For `Cc1cc(C)nc(Nc2nc(=O)c3ccccc3s2)n1`, the inhibition was -3.37% (inactive). With `NC(=O)[C@@H]1CCOc2c(I)cc([N+](=O)[O-])cc2C(=O)N[C@@H](CO)C(=O)NCC(=O)N1` the inhibition was -8.7% (inactive). For `CC(=O)N1NC(=Nc2ccccc2)SC1(C)C`, the inhibition was -6.07% (inactive). With `O=C(CN1CCCC1)NCC12CC3CC(CC(C3)C1)C2` the inhibition was -7.14% (inactive). With `COCCNC(=O)C(c1ccc(Cl)cc1)N(CCOC)C(=O)CCC(=O)Nc1nccs1` (configuration not stated) the inhibition was -6.72% (inactive). In the case of `Cc1cc(C)cc(N(C(=O)CCC(=O)Nc2ccccn2)C(C(=O)NC(C)C)c2ccc(O)cc2)c1` (configuration not stated), the inhibition is reported as 4.72% (inactive). In the case of `Nc1nc(SCc2ccc(Cl)cc2Cl)ns1`, the inhibition is reported as 28.5% (inactive). For `Nc1nc(NC(=O)c2ccco2)nn1-c1ccccc1`, the inhibition was -7.46% (inactive). For `Nc1nc(NC(=O)c2ccccc2)nn1-c1ccccc1`, the inhibition was -1.03% (inactive). In the case of `COc1ccc(/C=N/NC(=O)c2ccn[nH]2)cc1Cn1nc(C)c([N+](=O)[O-])c1C`, the inhibition is reported as 1.53% (inactive). For `O=C(Cc1ccccc1[N+](=O)[O-])N1CCc2ccccc2C1`, the inhibition was -4.17% (inactive). In the case of `CC(OC(=O)CCCOc1ccccc1)C(=O)NC(N)=O` (configuration not stated), the inhibition is reported as -2.98% (inactive). With `COCCCN=C1NN=C(c2cc(C)n(Cc3ccco3)c2C)CS1` the inhibition was -3.28% (inactive). For `COCCCN=C1NN=C(c2cc(C)n(-c3ccccc3)c2C)CS1`, the inhibition was -2.89% (inactive). With `Cc1cc(C2=NNC(=NC3CC3)SC2)c(C)n1-c1ccccc1F` the inhibition was -4.49% (inactive). With `COCC(C)N=C1NN=C(c2cc(C)n(Cc3ccccc3Cl)c2C)CS1` (configuration not stated) the inhibition was 5.76% (inactive). For `O=C(OCC(=O)N1c2ccccc2Sc2ccccc21)C1CC(=O)N(Cc2ccco2)C1` (configuration not stated), the inhibition was 3.33% (inactive). With `Brc1ccc(-c2c[n+]3c(n2-c2ccccc2)SCC3)cc1` the inhibition was 1.71% (inactive). In the case of `CCOc1ccccc1CNC(=O)CCN1C(=O)COc2ccccc21`, the inhibition is reported as 4.08% (inactive). With `CCOC(=O)C1=C(c2ccccc2)NC(=O)NC1c1ccc(OCC#N)c(OC)c1` (configuration not stated) the inhibition was 2.6% (inactive). For `CCOC(=O)C1=C(c2ccccc2)NC(=O)NC1c1ccc(OC)c(OC)c1` (configuration not stated), the inhibition was -0.28% (inactive). With `N#Cc1nc(-c2ccccc2F)oc1NC1CCCCC1` the inhibition was 3.24% (inactive). With `CN(CC(=O)Nc1ccc(C#N)cc1)Cc1ccc(Cl)c(Cl)c1` the inhibition was 11.2% (inactive). For `CN(CC(=O)Nc1ccc(Cl)c(Cl)c1)C(=O)/C=C/c1ccc(F)cc1`, the inhibition was -5.59% (inactive). For `CCOP(=O)(OCC)C(Nc1cccc(C(F)(F)F)c1)c1ccc(F)cc1` (configuration not stated), the inhibition was 0.98% (inactive). In the case of `C=CCN=C1NN=C(c2ccc3c(c2)OCCO3)CS1`, the inhibition is reported as -5.3% (inactive). With `c1cc2c(cc1C1=NNC(=NC3CC3)SC1)OCCO2` the inhibition was -0.26% (inactive). In the case of `COc1ccccc1NS(=O)(=O)c1cc(NC(=O)c2ccco2)ccc1N1CCOCC1`, the inhibition is reported as 9.4% (inactive). For `O=c1[nH]c(=O)n(C2CCCCC2)c(O)c1C1NCCc2ccccc21` (configuration not stated), the inhibition was -2.63% (inactive). With `COc1cc(NC(=S)Nc2ccccn2)cc(OC)c1` the inhibition was 14.7% (inactive). With `Cc1cc(C)c(C)c(S(=O)(=O)N2CCN(C(=S)NCC3CCCO3)CC2)c1C` (configuration not stated) the inhibition was 9.9% (inactive). With `O=C(Nc1ccccc1O)c1ccc(Cl)cc1` the inhibition was -5.68% (inactive). With `COc1ccc(C(=O)Nc2cc(Cl)ccc2OC(=O)c2ccc(OC)cc2)cc1` the inhibition was -1.73% (inactive). For `CN(C)S(=O)(=O)c1cccc(C(=O)OCC(=O)NC2CCCc3ccccc32)c1` (configuration not stated), the inhibition was 2.51% (inactive). With `O=C(CSc1nc2ccccc2c(=O)n1-c1ccccc1)N1CCC1` the inhibition was -2.38% (inactive). For `Cc1ccc(Oc2ccc(C(F)(F)F)cc2[N+](=O)[O-])c([N+](=O)[O-])n1`, the inhibition was 3.08% (inactive). With `O=C(Nc1ccc(F)cc1)c1ccccc1Oc1ccc(C(F)(F)F)cc1[N+](=O)[O-]` the inhibition was -1.92% (inactive). With `OCCC1CN(Cc2cnc(-c3ccccc3)s2)CCN1C1CCCCC1` (configuration not stated) the inhibition was 2.22% (inactive). For `Cc1ccc(C2=NNC(=Nc3ccc(F)cc3)SC2)cc1`, the inhibition was 5.11% (inactive). For `Cc1cccc(N=C2NN=C(c3ccc4c(c3)OCCO4)CS2)c1`, the inhibition was 6.79% (inactive). In the case of `COCCn1c(C)cc(C2=NNC(=Nc3ccc(OC)cc3)SC2)c1C`, the inhibition is reported as -6.04% (inactive). For `COc1ccc(N=C2NN=C(c3ccc4c(c3)OCCO4)CS2)cc1`, the inhibition was -3.14% (inactive). For `Cc1cc(C2=NNC(=Nc3ccccc3)SC2)c(C)n1C`, the inhibition was 0.04% (inactive). With `Fc1ccc(N=C2NN=C(c3cc(F)ccc3F)CS2)cc1` the inhibition was 9.64% (inactive). In the case of `O=C(CCC1CCCCC1)NNC(=O)c1cnccn1`, the inhibition is reported as 22.5% (inactive). For `CCCS(=O)(=O)c1csc(C(=O)OC)c1N`, the inhibition was -5.25% (inactive). For `CS(=O)(=O)c1ccc(C(=O)OCC(=O)NC2CCS(=O)(=O)C2)cc1[N+](=O)[O-]` (configuration not stated), the inhibition was 2.59% (inactive).
